# Shown are actives, neighbours in structure and some others; about 21% of the full set was active somewhere.
# Cycloheximide cs: affects cycloheximide protein synthesis inhibition readout, counter-screen; cell reporter, cycloheximide protein synthesis inhibition counterscreen; max response, %; 300,000 compounds, 12% hits; in the data active = max response mostly above about 13%, no sharp cut-off; inactive = mostly below about 14%; also: read at 38.3 µM for the half of the compounds with a filed dose; 0% is about no effect
# HCV inh: HCV inhibition. Huh7.5.1 HCVcc-Cre infection, luciferase reporter, 44 h. Potency, µM (series often up to 41.8 µM), for the others: top-dose activity change, negative = inhibition, usual class: inhibitors. 340,000 compounds, 3.4% hits. AID 651820; also: potency is read from the fitted curve at half-maximal effect; % is scaled to controls: 0 for no effect and ±100 for the full control effect
#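 After 44 h co-culture of compound, cells and HCVcc-Cre (~0.5 moi), substrate is added for 15 min at room temperature and luciferase measured over 15 sec. Cells were seeded at 1,000/well and pre-cultured 4 h.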
# Pf growth 48h: P. falciparum growth inhibition at 48 hours (one generation) | AID 504832 | Potency, µM (top dose mostly 28.7 µM), for the others: top-dose activity change, negative = inhibition, most hits filed as inhibitors | P. falciparum luciferase growth in erythrocytes, 48 h | 310,000 compounds, 5.9% hits; also: potency is read from the fitted curve at half-maximal effect; % is scaled to controls: 0 for no effect and ±100 for the full control effect
#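 Compounds are pin-transferred into medium, infected erythrocytes (2% hematocrit, 0.1% parasitemia final) are added, and plates sit one parasite generation at 37 C in 5% CO2. Detection reagent is then added and luminescence measured.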
# Pf growth 96h: P. falciparum growth inhibition at 96 hour, primary screen for plastid delayed-death inhibitors | P. falciparum luciferase reporter growth, 96 h | Potency, µM (doses to about 28.7 µM), inactives show top-dose activity change, negative = inhibition, most hits filed as inhibitors | 320,000 compounds, 6.9% hits | AID 504834; also: potency is read from the fitted curve at half-maximal effect; % is scaled to controls: 0 for no effect and ±100 for the full control effect
#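 Plates of compound plus infected erythrocytes (2% hematocrit, 0.05% parasitemia final) incubate 96 hours, 37 C, 5% CO2. Detection reagent added; reduced luminescence from the parasites' luciferase reporter flags inhibition.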
# HCMV antiviral: blocks human cytomegalovirus replication; HFF cells, HCMV-luciferase reporter, 72 h; active compounds read low; activity change, negative = inhibition, % at 57.5 µM; AID 1259415; 410,000 compounds, 4.5% hits; in the data active = activity change below about -60%; inconclusive = no clear call, values can overlap the other calls; inactive = above about -39%; also: % is scaled to controls: 0 for no effect and ±100 for the full control effect
#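 Compounds were evaluated in HFFs infected with an HCMV luciferase reporter virus (MOI 1 PFU/cell). Luciferase in lysates collected 72 h post infection served as the replication measure.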
# Shiga inhibitor: inhibitors of Shiga toxin in Vero cells; Vero cells, Shiga toxin protein synthesis inhibition reporter; inhibition, % at 38.7 µM; 290,000 compounds, 9.2% hits; in the data active = inhibition mostly above about 28%, no sharp cut-off; inactive = mostly below about 43%; also: 0% is about no effect
# Active calls of the source: *; ? = inconclusive; . = no result shown; + = active, no number. Unless noted, calls follow the shape of the dose curve; as a rule, active = well fitted inhibition curve with a large enough effect; inconclusive = small, poorly fitted or top-dose-only effect, or another doubt; inactive = no such curve, though single readings can be large or run the other way.
SMILES,Cycloheximide cs,HCV inh,Pf growth 48h,Pf growth 96h,HCMV antiviral,Shiga inhibitor
Cc1ccc(NC(=O)c2ccc(=O)n(CC(=O)Nc3cccc(C)c3)n2)cc1,.,.,.,.,20,.
O=C(CCSc1ccc(Cl)cc1)N1CCN(S(=O)(=O)c2ccccc2)CC1,.,?,?,-1%,0,.
Cn1cccc1C(=O)NC(=O)COC(=O)CCNS(=O)(=O)c1cccc(C(F)(F)F)c1,.,10%,7%,-13%,-11,.
Cc1cccn2cc(-c3cccc(NC(=O)c4cccs4)c3)nc12,32*,-19%,-19%,2%,14,71*
CCCNc1cc(=S)nc(N)[nH]1,-3,-28%,?,?,-29,1
COC(=O)Nc1ccc(OCc2ccccc2)cc1,60*,-6%,151%,0%,28,72*
CCCC[N+]12CCC(CC1)C(=C(c1ccccc1)c1ccccc1)C2,-3,12%,1.3µM*,0.74µM*,-29,-5
Cc1ccc(NC(=O)N/C=C/c2ccco2)cc1C,12,0%,7%,36%,-108*,9
CCO/C=C1\SC(=S)N(c2ccc(Cl)cc2)C1=O,2,16%,33%,6%,29,-2
O=S1(=O)N(Cc2ccccc2)CCCN1Cc1ccc(F)cc1Cl,.,.,.,.,+,.
COc1ccc(/C(N)=N/OC(=O)CCC2CCCC2)cc1,10,10%,37%,?,26,58
Cc1cc(NC(=O)c2noc3c2CCCCC3)no1,29*,14%,86%,49%,43,130*
Cc1ccc(NCC(=O)Nc2ccc(Br)cc2)cc1C,18*,-2%,?,?,10,27
C/C(=C\c1ccc(N)cc1)c1nc2ccccc2[nH]1,49*,-18%,9%,-3%,2,61*
COc1cc(C2c3cc4c(cc3C(O)C3COCC23)OCO4)cc(OC)c1OC (centres undefined),.,?,.,.,19,.
COc1ccc(Cl)cc1C(=O)O/N=C(\N)c1ccncc1,10,22µM*,?,?,40,57*
Cc1cccc(CS(=O)(=O)Cc2ccc(C(=O)NCc3cccnc3)o2)c1,1,-1%,-2%,1.9µM*,-3,10
Cc1ccc(N2CC(NC(=O)Cc3ccc(F)cc3)CC2=O)cc1C (centres undefined),.,.,.,.,-39,.
CCOc1ccc(N(CC(=O)NCc2ccccc2Cl)S(=O)(=O)c2c(C)noc2C)cc1,6,-12%,13µM*,?,20,-2
O=C(NCc1cccnc1)Nc1ccc(Br)cc1,30*,12%,-10%,?,16,21
Cc1cc(NC(=O)C(C)Sc2nnc(NCc3ccco3)s2)no1 (centres undefined),.,13%,7%,-12%,6,.
CCC1(c2ccccc2)NC(=O)N(CC(=O)Nc2cc(S(=O)(=O)N3CCCCC3)ccc2OC(C)C)C1=O (centres undefined),.,10µM*,10µM*,?,-10,.
COc1ccc(C(=O)O/N=C(\N)c2ccncc2)cc1OC,15*,1%,?,?,-13,25
CSc1ccccc1-c1n[nH]c(=S)o1,-5,3%,13µM*,38%,33,-13
COc1ccc(-c2cc(CCCC(=O)NCCc3cc(OC)ccc3OC)no2)cc1,14,10µM*,?,.,-20,23
SMILES,Cycloheximide cs,HCV inh,Pf growth 48h,Pf growth 96h,HCMV antiviral,Shiga inhibitor
CC(=O)N1CCc2cc(Br)cc(S(=O)(=O)CCC(=O)NCc3ccc(F)cc3)c21,.,.,.,.,-16,.
COc1ccc(NC(=O)CSc2ccc(-c3sc(C)nc3C)nn2)cc1,12,?,-15%,13µM*,31,-5
COc1ccc(NC(=O)CCCN2C(=O)/C(=C\c3ccco3)SC2=S)cc1,-3,?,8%,5.2µM*,-101*,10
CCC1Oc2ccc(C)cc2N(CC(=O)NCCc2ccccc2)C1=O (centres undefined),.,.,.,.,-35,.
COc1cc2c(cc1OC)C1C(=O)c3ccc4c(c3OC1CO2)CC(C(C)C)O4 (centres undefined),.,?,.,.,-96*,.
CCOC(=O)N1CCC(NC(=O)CS(=O)Cc2nc(-c3ccc(Cl)cc3)oc2C)CC1 (centres undefined),-2,-9%,-8%,?,?,-5
O=c1c(NCc2cccs2)nccn1-c1ccc(F)cc1,.,.,.,.,7,.
CCCCCCC[n+]1ccc(-c2cc[n+](CCCCCCC)cc2)cc1,-1,?,0.41µM*,0.33µM*,-101*,-2
O=C(c1ccco1)N1CCN(Cc2c(F)cccc2Cl)CC1,39*,12%,32%,17%,73,50*
CC(O)(CS(=O)(=O)Cc1ccccc1)c1ccccc1Cl (centres undefined),6,-2%,12%,24%,28,24
O=C(N/N=C\c1cccc(OC(=O)c2ccco2)c1)c1ccc2c(c1)OCO2,32*,4%,140%,95%,16,50*
C/C=C(\CS(=O)(=O)c1ccccc1)S(=O)(=O)c1ccccc1,15*,?,?,23%,?,44*
COc1ccc(Cn2c(N)c(C(=O)NCc3ccco3)c3nc4ccccc4nc32)cc1,-3,?,?,?,37,-21
Cc1ccc(C(=O)OCc2cc(=O)n3nc(-c4cccs4)sc3n2)cc1,.,.,.,.,19,.
CCCC1Oc2ccccc2C(=O)N(CC(=O)c2ccc3c(c2)OCCO3)C1=O (centres undefined),21*,7%,4%,21%,-1,29
O=C(CNC(=O)c1cccc(Br)c1)N/N=C/c1ccc2c(c1)OCO2,24*,4%,18%,28%,-74*,79*
c1ccc(-c2noc(-c3ccc4ccccc4c3)n2)nc1,-4,?,-95%,.,.,-15
O=C(COc1ccc(Br)cc1)NCCN1CCCC1,-4,2%,-11%,?,-12,.
CCCCn1cc(S(=O)(=O)c2ccc(CC)cc2)c(=O)c2cc(F)c(N3CCOCC3)cc21,.,.,.,.,-6,.
O=c1c2ccccc2nc(-c2ccco2)n1/N=C/c1ccccc1O,2,4%,?,11%,?,-32
Cc1ccccc1CC(=O)N1CCN(C(=O)c2ccco2)CC1,2,8%,12%,?,-37,-15
CC(C)N1CCC1(C)C(=O)Nc1ccc2cn[nH]c2c1 (centres undefined),.,.,.,.,59,.
O=C(CCNS(=O)(=O)c1ccccc1)N1CCCCCCC1,.,2%,5%,27%,1,.
